Assay outcomes as filed in PubChem.
Most compounds without a hit are left out; they make up all but 19% or so of the library.
SW480 rerep = A quantitative high throughput screen for small molecules that induce DNA re-replication in SW480 colon adenocarcinoma cells | SW480 DNA re-replication, Hoechst DNA content imaging, 48 h | Potency, µM (titrated, usually from 46.1 µM), for the others: top-dose re-replication activation, hits mostly activators | 1.8% of 340,000 active | AID 624297, 2012; also: potency is read from the fitted curve at half-maximal effect; % of control where 0% means no effect; nearly all actives have a fitted effect of over 55% in size
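DNA re-replication was detected as more nuclei of elevated Hoechst intensity after 48 hr exposure to compound (23 nL pinned per well of 250 cells).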
TDP1 cell CPT = qHTS for Inhibitors of human tyrosyl-DNA phosphodiesterase 1 (TDP1): qHTS in cells in presence of CPT; Potency, µM (titrated, usually from 46.2 µM), without a hit: at the highest dose activity change, negative = growth inhibition, usual class: inhibitors; chicken DT40 Tdp1-/-;hTDP1 cells + 20 nM CPT, ATP luminescence, 48 h; 12% of 420,000 active; also: potency is read from the fitted curve at half-maximal effect; % is scaled to controls: 0 for no effect and ±100 for the full control effect; nearly all actives have a fitted effect of over 55% in size
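Cell growth measured by CellTiter-Glo luminescence after a minimum 48 h, 37 C compound exposure with 20 nM CPT in Tdp1-knockout DT40 cells stably expressing hTDP1, seeded 400/well; qHTS titration format.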
MCF10A rereplic = A quantitative high throughput screen for small molecules that induce DNA re-replication in MCF 10a normal breast cells; AID 624296, 2012; Potency, µM (top dose mostly 46.1 µM), for inactives: top-dose activity, positive = re-replication, hits mostly activators; MCF 10A DNA re-replication, Hoechst nuclear intensity, 48 h; 2.9% of 350,000 active; also: potency is read from the fitted curve at half-maximal effect; % of control where 0% means no effect; nearly all actives have a fitted effect of over 50% in size
IL-1B inflam inh = qHTS for Inhibitors of Inflammasome Signaling: IL-1-beta AlphaLISA Primary Screen | activity change, % at 57.5 µM | THP-1 LPS/ATP IL-1B secretion, AlphaLISA, 16 h; active compounds read low | 4.7% of 360,000 active; in the data active = activity change below about -50%; inconclusive = mostly about -30% to -49%; also: % is scaled to controls: 0 for no effect and ±100 for the full control effect
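THP-1 cells pretreated 1 hr with compounds (up to 57.5 uM final), then stimulated with LPS (250 ng/mL final) plus ATP (1.25 mM final); secreted IL-1B measured by AlphaLISA after 16 hr, decreased signal indicating inhibition.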
TDP1 cell noCPT = qHTS for Inhibitors of human tyrosyl-DNA phosphodiesterase 1 (TDP1): qHTS in cells in absence of CPT; Potency, µM (doses to about 46.2 µM), for the others: top-dose activity change, negative = growth inhibition, actives largely listed as inhibitors; 15% of 420,000 active; DT40 Tdp1-/- hTDP1 cells, no CPT, ATP luminescence, 48 h; AID 686978, 2013; also: potency is read from the fitted curve at half-maximal effect; % is scaled to controls: 0 for no effect and ±100 for the full control effect; nearly all actives have a fitted effect of over 55% in size
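Luminescent ATP content (CellTiter-Glo) served as the growth readout. Knockout chicken DT40 cells expressing human TDP1 were exposed to compounds without camptothecin for a minimum 48 hr at 37 °C.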
Chronic BCR inh = qHTS Assay to Find Inhibitors of Chronic Active B-Cell Receptor Signaling; ABC-DLBCL IkBa-CBG/CBR reporter, luminescence ratio, 4 h; Potency, µM (doses to about 46.1 µM), without a hit: at the highest dose activity change, negative = inhibition, actives largely listed as inhibitors; 0.05% of 340,000 active; AID 493014, 2011; active = well fitted inhibition curve with a large enough effect in the signal ratio, with a control signal flat, not every such curve was filed as active; inconclusive = small, poorly fitted or top-dose-only effect, or effect the other way, or a change in a side signal; the % refers to the signal ratio;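 also: potency is read from the fitted curve at half-maximal effect; plate controls were basal doxycycline-induced cells for no effect and cells given 10 µM MG132 for full effect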
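TMD8 human ABC-DLBCL cells with doxycycline-inducible IκBα–green luciferase fusion and unfused red luciferase, in 0.5% FBS medium; compounds up to 46 uM, 4 h at 37C. Green/red luminescence ratio, filter-overlap corrected, fitted to concentration-response curves.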
Numbers without * were called inactive; ? = inconclusive; · = no result shown; [ ] = dose if it differs, or a comment. Unless noted, calls follow the shape of the dose curve; as a rule, active = well fitted curve in the direction sought with a large enough effect; inconclusive = small, poorly fitted or top-dose-only effect, or another doubt; inactive = no such curve, though single readings can be large; an effect the other way counts as inactive or inconclusive.

SMILES | SW480 rerep | TDP1 cell CPT | MCF10A rereplic | IL-1B inflam inh | TDP1 cell noCPT | Chronic BCR inh
NC(c1csc(Nc2ncccn2)n1)c1ccccc1Cl (configuration not stated) | · | 21µM* | · | -1 | 21µM* | ·
COc1ccc(NC(=O)NNS(=O)(=O)c2ccc(OC)c(OC)c2)c(OC)c1 | 0% | -26% | -1% | 3 | 0% | ?
COC1OC2COC(c3ccccc3)OC2C2OC12 (configuration not stated) | -3% | 13% | 0% | -18 | 15% | ·
CN(CC(=O)Nc1cccc(F)c1)C(=O)c1ccc(N2CCOCC2)c([N+](=O)[O-])c1 | -7% | ? | -11% | 58 | ? | 0%
COc1cc(NC(=O)c2cc3c(s2)-c2ccccc2OC3)cc(OC)c1OC | · | 16µM* | · | · | 8.2µM* | ·
C#CCN(C[C@H]1[C@H](OC(=O)NCCCCCC)[C@H](OC(=O)NCCCCCC)C[C@@H](C(=O)OC)[C@H]1C(=O)OC)S(=O)(=O)c1ccc(C)cc1 | · | 4.1µM* | · | -20 | 5.8µM* | ·
CCOc1ccc(C2C(C(=O)c3cccs3)=C(O)C(=O)N2CCN2CCOCC2)cc1 (configuration not stated) | 11% | 7% | -1% | 9 | -15% | 1%
COc1ccc2c(c1)CCc1cnc(-n3ncc(C(=O)NCC(C)(C)CN(C)C)c3C)nc1-2 | · | 5%[9.04 µM] | · | · | ? | ·
Cc1ccc(S(=O)(=O)N2CCN(c3nc(-c4cnccn4)nc4ccccc34)CC2)cc1 | · | ? | · | · | 18µM* | ·
O=C(NCc1ccc2[nH]c3c(c2c1)CCCC3)c1ccc(S(=O)(=O)N2CCCCC2)cc1 | 2% | -3% | 0% | 3 | -28% | -1%
O=C(N/N=C/c1ccc[nH]1)c1c[nH]c2ccccc12 | 7.3µM* | 8% | 11% | 27 | 14% | ?
COc1ccc(NC(=O)C(NS(=O)(=O)c2cccc3nsnc23)c2ccccc2)cc1 (configuration not stated) | · | -25% | · | · | -7% | ·
CCCc1c(-c2cccc(Br)c2)ncn1Cc1ccccc1OC | · | ? | · | -17 | 21µM* | ·
O=C(Nc1nccs1)c1sc2ccccc2c1Cl | -2%[9.22 µM] | ? | ? | 31 | 21µM* | ?
CCC(=O)NC(c1cccc([N+](=O)[O-])c1)c1c(OC(C)=O)ccc2ccccc12 (configuration not stated) | 1% | ? | -8% | -16 | ? | -8%
Cc1ccc(S(=O)(=O)Nc2c(C)cc(C)nc2Cl)cc1 | 0% | -15% | -7% | 12 | -5% | ?
O=C(Nc1cccc(S(=O)(=O)N2CCCC2)c1)c1ccc(Cl)nc1 | 18µM* | 4.6µM* | ? | 7 | 5.8µM* | ?
O=C(Nc1ccccc1)c1cccc(S(=O)(=O)N2CCCCC2)c1 | -16% | -26% | 1% | 15 | 8% | 6%
COCCNC(=O)C1CCCN(C(=O)C2(c3ccc(Cl)cc3)CCCC2)CC1 (configuration not stated) | · | -23% | · | 12 | ? | ·
c1ccc(Cn2c3ccccc3c3nnc(SCCN4CCCCC4)nc32)cc1 | 7% | 23µM* | 2% | · | 23µM* | 5%
CC(=O)c1c(C)[nH]c(C(=O)OCC(=O)NNC(=O)c2ccc([N+](=O)[O-])cc2)c1C | -12% | 5% | 10% | 19 | 0% | ?
O=C(Nc1nonc1NC(=O)c1cccs1)c1cccs1 | -3% | 26µM* | 3%[9.22 µM] | 1 | 23µM* | ?
CCC(C)(C)C1CCC2(CC1)NC(=O)N(CC(=O)NCCc1ccc(OC)c(OC)c1)C2=O (configuration not stated) | -2% | ? | 2% | -27 | 12µM* | 0%
